Assay results: PubChem BioAssay (NCATS)
Results filed as inconclusive are left out. A call without a number means that no potency is given here. Calls of active or inactive are those of the source. The call rests on the fitted dose curve; in most records, active means well fitted inhibition curve with a large enough effect; inconclusive means small, poorly fitted or top-dose-only effect; inactive means flat fitted curve, though single readings scatter. Bridge positions count the residues as written; N and C are the ends. Square brackets hold non-standard residues; d marks the D form. Peptide text beside a SMILES is read from it. * marks the point of attachment. Ileψ(thiazoline)Cys = CC[C@H](C)[C@H](N)C1=N[C@H](C(=O)*)CS1; d(aIle) = CC[C@H](C)[C@@H](N)C(=O)O; dOrn = NCCC[C@@H](N)C(=O)O

Columns and labels:
Experiment in all cases: qHTS profiling for inhibitors of Plasmodium falciparum proliferation (AID 504749); further: nearly all actives have a fitted effect of over 60% in size
Details in all cases: P. falciparum in erythrocytes, SYBR Green DNA, 72 h; series mostly up to 12.8 µM
CP185 = test system: CP185
Summary of the method: (§1)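 Quantitative HTS: compounds pinned into medium, infected erythrocytes added (0.3% parasitemia, 2.5% hematocrit), 72 h culture at 37 C under 5% CO2. Saponin/Triton lysis with SYBR Green I, overnight RT, then fluorescence read.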

CP192 = test system: CP192
Summary of the method: as §1

CP211 = test system: CP211
Summary of the method: as §1

CP215 = test system: CP215
Summary of the method: as §1

CP247 = test system: CP247
Summary of the method: as §1

CP262 = test system: CP262
Summary of the method: as §1

CP266 = test system: CP266
Summary of the method: as §1

CP268 = test system: CP268
Summary of the method: as §1

CP269 = test system: CP269
Summary of the method: as §1

CP286 = test system: CP286
Summary of the method: as §1

CP291 = test system: CP291
Summary of the method: as §1

CP297 = test system: CP297
Summary of the method: as §1

CP305 = test system: CP305
Summary of the method: as §1

DIV30 = test system: DIV30
Summary of the method: as §1

Dd2 = test system: Dd2
Summary of the method: as §1

ICS = test system: ICS
Summary of the method: as §1

P93_24 = test system: P93_24
Summary of the method: as §1

PC15 = test system: PC15
Summary of the method: as §1

PC26 = test system: PC26
Summary of the method: as §1

DIV17 = test system: DIV17
Summary of the method: as §1
Potency means the concentration at half of the fitted maximal effect.

Row | Compound | Potency (CP185) | Potency (CP192) | Potency (CP211) | Potency (CP215) | Potency (CP247) | Potency (CP262) | Potency (CP266) | Potency (CP268) | Potency (CP269) | Potency (CP286) | Potency (CP291) | Potency (CP297) | Potency (CP305) | Potency (DIV30) | Potency (Dd2) | Potency (ICS) | Potency (P93_24) | Potency (PC15) | Potency (PC26) | Potency (DIV17)
1 | C[C@H]1CS(=O)(=O)CCN1/N=C\c1ccc([N+](=O)[O-])o1 | inactive | inactive | inactive | inactive | inactive | inactive | inactive | inactive | inactive | inactive | inactive | inactive | inactive | inactive | inactive | inactive | inactive | inactive | inactive | –
2 | CC(C)(C)NC[C@@H](O)COc1ccccc1C1CCCC1 | 3.16 µM (active) | 6.42 µM (active) | – | 4.55 µM (active) | – | – | – | – | 5.73 µM (active) | 3.55 µM (active) | 4.05 µM (active) | 7.21 µM (active) | – | 5.73 µM (active) | 1.58 µM (active) | 1.41 µM (active) | 2.24 µM (active) | 2.51 µM (active) | 6.42 µM (active) | 3.22 µM (active)
3 | NC[C@@H]1O[C@H](O[C@@H]2[C@H](O[C@@H]3O[C@H](CO)[C@@H](O)[C@@H]3O)[C@@H](O)[C@@H](N)C[C@H]2N)[C@@H](N)[C@H](O)[C@@H]1O | inactive | inactive | inactive | – | inactive | inactive | inactive | inactive | inactive | inactive | inactive | inactive | inactive | inactive | inactive | inactive | inactive | inactive | inactive | inactive
4 | C=C1c2c(Cl)ccc(O)c2C(O)=C2C(=O)[C@@]3(O)C(O)=C(C(N)=O)C(=O)[C@@H](N(C)C)[C@@H]3[C@@H](O)[C@H]12 | inactive | inactive | inactive | inactive | inactive | inactive | inactive | inactive | inactive | – | inactive | inactive | inactive | inactive | 2.24 µM (active) | – | – | inactive | – | inactive
5 | C1CCN2C[C@@H]3C[C@@H](CN4CCCC[C@H]34)[C@H]2C1 | inactive | inactive | inactive | – | inactive | inactive | inactive | inactive | inactive | inactive | inactive | inactive | inactive | inactive | inactive | inactive | inactive | inactive | inactive | inactive
6 | CCC(=O)OCC(=O)[C@@]1(OC(=O)CC)[C@H](C)C[C@@H]2[C@@H]3[C@H]([C@@H](O)C[C@@]21C)[C@]1(C)C=CC(=O)C=C1C[C@@H]3Cl | inactive | inactive | inactive | – | – | inactive | inactive | – | – | – | – | 5.1 µM (active) | – | – | – | 1.12 µM (active) | – | – | – | –
7 | CCN[C@@H]1C[C@H](N)[C@H](O[C@H]2OC(CN)=CC[C@H]2N)[C@@H](O)[C@H]1O[C@H]1OC[C@@](C)(O)[C@@H](NC)[C@@H]1O | inactive | inactive | inactive | inactive | inactive | inactive | inactive | inactive | inactive | inactive | inactive | inactive | inactive | inactive | inactive | inactive | inactive | inactive | inactive | inactive
8 | C#C[C@]1(O)CC[C@@H]2[C@H]3CCC4=CCCC[C@@H]4[C@@H]3CC[C@@]21C | inactive | inactive | inactive | inactive | inactive | inactive | inactive | inactive | inactive | inactive | inactive | inactive | inactive | inactive | inactive | inactive | inactive | inactive | inactive | inactive
9 | CC1=C(C(=O)O)N2C(=O)[C@@H](NC(=O)[C@@H](N)c3ccc(O)cc3)[C@@H]2SC1 | inactive | inactive | – | inactive | inactive | inactive | inactive | inactive | inactive | inactive | inactive | inactive | inactive | inactive | inactive | inactive | inactive | inactive | inactive | inactive
10 | CN1CCO[C@H](c2ccccc2)c2ccccc2C1 | – | inactive | inactive | inactive | – | inactive | inactive | – | inactive | inactive | inactive | inactive | inactive | – | – | inactive | – | inactive | inactive | –
11 | CCN(CCCCOC(=O)c1ccc(OC)c(OC)c1)[C@@H](C)Cc1ccc(OC)cc1 | – | – | inactive | inactive | inactive | – | inactive | inactive | – | – | inactive | inactive | – | inactive | inactive | – | inactive | inactive | – | –
12 | CC1(C)[C@@H](OC(=O)CCC(=O)O)CC[C@@]2(C)[C@H]1CC[C@@]1(C)[C@H]2C(=O)C=C2[C@H]3C[C@](C)(C(=O)O)CC[C@]3(C)CC[C@@]21C | inactive | inactive | inactive | inactive | inactive | inactive | inactive | inactive | inactive | inactive | inactive | inactive | inactive | inactive | inactive | inactive | inactive | inactive | inactive | inactive
13 | CCOC(=O)O[C@@H](C)OC(=O)[C@@H]1N2C(=O)[C@@H](NC(=O)[C@@H](N)c3ccccc3)[C@H]2SC1(C)C | inactive | – | inactive | inactive | inactive | inactive | inactive | inactive | inactive | inactive | inactive | inactive | inactive | inactive | inactive | inactive | inactive | inactive | inactive | inactive
14 | O=C(O)COCCN1CCN([C@@H](c2ccccc2)c2ccc(Cl)cc2)CC1 | inactive | inactive | inactive | inactive | inactive | inactive | inactive | inactive | inactive | inactive | inactive | inactive | inactive | inactive | inactive | – | – | inactive | inactive | –
15 | C[C@@H]1C[C@H]2[C@@H]3C[C@H](F)C4=CC(=O)C=C[C@@]4(C)[C@]3(F)[C@H](O)C[C@]2(C)[C@@]1(O)C(=O)CO | inactive | inactive | inactive | inactive | inactive | inactive | inactive | inactive | inactive | inactive | inactive | inactive | inactive | inactive | inactive | inactive | inactive | inactive | inactive | inactive
16 | Clc1ccc([C@H](Cn2ccnc2)OCc2c(Cl)cccc2Cl)c(Cl)c1 | – | – | – | 5.73 µM (active) | 3.16 µM (active) | – | – | – | – | – | – | – | – | 7.21 µM (active) | 3.55 µM (active) | 1.58 µM (active) | 0.794 µM (active) | – | 4.55 µM (active) | 4.05 µM (active)
17 | CCN(CC)CCOC(=O)[C@@H](Cc1cccc2ccccc12)C[C@@H]1CCCO1 | inactive | – | inactive | inactive | inactive | inactive | inactive | inactive | inactive | inactive | inactive | inactive | inactive | inactive | – | inactive | inactive | inactive | – | –
18 | CO[C@@H]1C[C@H](O[C@H]2[C@@H](C)[C@H](O[C@@H]3O[C@@H](C)C[C@@H](N(C)C)[C@@H]3OC(C)=O)[C@H](C)C[C@]3(CO3)C(=O)[C@H](C)[C@H](OC(C)=O)[C@H](C)[C@H](C)OC(=O)[C@@H]2C)O[C@H](C)[C@@H]1OC(C)=O | inactive | inactive | inactive | inactive | inactive | – | inactive | inactive | inactive | inactive | inactive | inactive | inactive | inactive | inactive | inactive | inactive | inactive | inactive | inactive
19 | NC[C@@H]1O[C@@H](O[C@H]2[C@H](O)[C@H](O[C@@H]3O[C@H](CO)[C@@H](O)[C@H](N)[C@@H]3O)[C@@H](N)C[C@H]2N)[C@H](N)C[C@@H]1O | inactive | inactive | inactive | inactive | inactive | inactive | inactive | inactive | inactive | inactive | inactive | inactive | inactive | inactive | inactive | inactive | inactive | inactive | inactive | inactive
20 | CC(=O)O[C@H]1C[C@@]2(C)[C@H](C[C@@H](O)[C@H]3[C@@]4(C)CC[C@@H](O)[C@@H](C)[C@H]4CC[C@@]32C)C1=C(CCC=C(C)C)C(=O)O | inactive | inactive | inactive | inactive | inactive | inactive | inactive | inactive | inactive | inactive | inactive | inactive | inactive | inactive | inactive | – | inactive | inactive | inactive | –
21 | CC[C@H](C)[C@H](N)C1=N[C@H](C(=O)N[C@@H](CC(C)C)C(=O)N[C@@H](CCC(=O)O)C(=O)N[C@@H](C(=O)N[C@H]2CCCCNC(=O)[C@@H](CC(N)=O)NC(=O)[C@@H](CC(=O)O)NC(=O)[C@@H](Cc3cnc[nH]3)NC(=O)[C@@H](Cc3ccccc3)NC(=O)[C@@H]([C@@H](C)CC)NC(=O)[C@@H](CCCN)NC2=O)[C@@H](C)CC)CS1 ({Ileψ(thiazoline)Cys}-LE[d(aIle)]K[dOrn][d(aIle)][dF][dH][dD][dN]; lactam 4-C) | inactive | inactive | inactive | inactive | inactive | inactive | inactive | inactive | inactive | inactive | inactive | inactive | inactive | inactive | inactive | inactive | inactive | inactive | inactive | inactive
22 | CC[C@](C)(CN(C)C)OC(=O)c1ccccc1 | inactive | inactive | inactive | inactive | inactive | inactive | inactive | inactive | inactive | inactive | inactive | inactive | inactive | inactive | 5.01 µM (active) | inactive | – | inactive | inactive | inactive
23 | Cc1cccc(CN2CCN([C@@H](c3ccccc3)c3ccc(Cl)cc3)CC2)c1 | – | – | inactive | inactive | – | inactive | inactive | inactive | inactive | – | inactive | inactive | inactive | – | – | 2.82 µM (active) | – | – | – | –
24 | Cc1ccsc1/C=C\C1=NCCCN1C | inactive | inactive | inactive | inactive | inactive | inactive | inactive | inactive | inactive | inactive | inactive | inactive | inactive | inactive | inactive | inactive | inactive | inactive | inactive | inactive
25 | Cc1onc(-c2ccccc2Cl)c1C(=O)N[C@H]1C(=O)N2[C@H]1SC(C)(C)[C@H]2C(=O)O | inactive | inactive | inactive | inactive | inactive | inactive | – | inactive | inactive | inactive | inactive | inactive | inactive | inactive | inactive | inactive | inactive | inactive | inactive | inactive
